Screening results (PubChem BioAssay)
PP1 counter – PP1-alpha (human) inhibition in PP5 counter-screen; actives 0.9% (n = 320,000); inhibition, % at 6.7 µM; purified PP1alpha, OMFP fluorescence;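 active = inhibition above the mean inhibition of all tested compounds plus 3 SD, computed separately for each screening campaign, cut at about 15% in these data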
Target sequence (P62136 whole entry, looked up): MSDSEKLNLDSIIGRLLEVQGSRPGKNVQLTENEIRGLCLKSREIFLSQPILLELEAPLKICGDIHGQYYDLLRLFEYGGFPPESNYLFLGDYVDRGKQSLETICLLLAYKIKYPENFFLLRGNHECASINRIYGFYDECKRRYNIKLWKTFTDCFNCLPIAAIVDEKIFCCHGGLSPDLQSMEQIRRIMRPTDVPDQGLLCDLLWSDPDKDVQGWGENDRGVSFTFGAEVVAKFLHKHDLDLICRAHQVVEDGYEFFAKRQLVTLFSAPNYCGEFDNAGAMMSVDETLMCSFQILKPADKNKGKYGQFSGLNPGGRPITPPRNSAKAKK
KLK7 zymogen act – activators of human kallikrein-7 zymogen. P49862. purified proKLK7, EDANS-DABCYL substrate fluorescence; 100% is mature enzyme control, 0% vehicle. activation, % at 7 µM. actives 0.9% (n = 370,000). AID 652039;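 active = activation above the mean of all tested compounds plus 3 SD, computed per campaign excluding outliers beyond control limits, cut at about 13% in these data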
Target sequence (P49862 whole entry, looked up): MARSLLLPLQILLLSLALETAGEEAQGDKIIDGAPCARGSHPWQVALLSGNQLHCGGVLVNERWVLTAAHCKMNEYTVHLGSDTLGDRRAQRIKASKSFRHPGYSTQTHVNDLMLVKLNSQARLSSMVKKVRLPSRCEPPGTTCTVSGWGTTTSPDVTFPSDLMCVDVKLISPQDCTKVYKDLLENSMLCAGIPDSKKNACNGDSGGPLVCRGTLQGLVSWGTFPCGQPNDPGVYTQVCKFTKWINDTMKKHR
PP5 inh – blocks human protein phosphatase 5 activity. purified PP5c, OMFP substrate fluorescence. inhibition, % at 6.7 µM. actives 0.18% (n = 320,000);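 active = inhibition above the campaign's mean inhibition across all tested compounds plus 3 SD, cut at about 9.5% in these data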;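 note: 0% = DMSO only and 100% = 100 µM cantharidin control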
NR1D1 modulator – modulates human Rev-erb alpha binding to DNA | Rev-erbα–FITC-DNA binding, fluorescence polarization, 90 min | activity, % at 10 µM | actives 0.79% (n = 370,000);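 active = activity above about 14%, limit read from the data; passing the limit was not always enough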;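 note: 0% = DMSO wells with 35 nM protein and 100% = DMSO wells with 750 nM protein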
GASC-1 inh – blocks human GASC-1 demethylase activity. Q9H3R0. GST-JMJD2C(1-420) H3K9me3 demethylation, DELFIA europium. inhibition, % at 2.35 µM. actives 0.069% (n = 330,000). AID 2099;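 active = more than half of a compound's replicate wells show inhibition beyond 50%, single wells judged on their own value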;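 note: signal counts dimethyl H3K9 product captured on neutravidin plate; 0% = median of DMSO wells and 100% = 0.3 times that DMSO median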
PG9 Ab binder – PG9 antibody binding by small molecule; inhibition, % at 6.7 µM; AID 624416; TR-FRET gp120-PG9 antibody binding; actives 0.43% (n = 360,000); in the data active = inhibition above about 8.5%
PP1 inh confirm – human PP1 phosphatase inhibition, confirmation | actives 52% (n = 1,900) | AID 2358 | inhibition, % at 6.7 µM | shares compounds with PP1 counter | purified PP1alpha, OMFP substrate fluorescence;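 active = mean PP1 inhibition above a set limit taken from the earlier primary screen, cut at about 15% in these data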
PP5 counter – counter-screen for PP1 inhibitors: human PP5 phosphatase inhibition; shares compounds with PP1 counter; purified PP5c, OMFP fluorescence; inhibition, % at 6.7 µM; actives 4% (n = 1,900); AID 2360;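 active = mean PP5 inhibition over triplicate wells above about 9.5% taken from the earlier PP1 screen, limit read from the data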
* = called active by the depositor; / = no result given. Most compounds without a hit are left out; they make up all but 2.8% or so of the library.

SMILES	PP1 counter	KLK7 zymogen act	PP5 inh	NR1D1 modulator	GASC-1 inh	PG9 Ab binder	PP1 inh confirm	PP5 counter
O=C(Nc1nc(-c2ccccn2)cs1)c1ccc(Cl)s1	31*	1	6	9	2	-4	29*	4
CCCCCCCCN1C(=O)[C@@H](CC(=O)NCC2CCCCC2)C[C@@]2(C(=O)OC)C1=C[C@H](C(C)(C)C)O[C@@H]2C	/	0	/	0	/	0	/	/
CCCCN(CCCC)S(=O)(=O)c1ccc(C(=O)Nc2nnc(COC)o2)cc1	23*	/	0	/	3	/	16*	-2
O=[N+]([O-])c1cc(CN2CCN(c3cccc(C(F)(F)F)c3)CC2)c2cccnc2c1O	18*	0	5	2	-7	0	24*	-1
Cc1ccc(Cn2c(=N)c(C(=O)NCC3CCCO3)cc3c(=O)n4cccc(C)c4nc32)cc1 (stereo not drawn)	-1	2	0	0	-2	0	/	/
Cc1ccccc1C(=O)NC1CCCCN(Cc2cccc(F)c2)C1=O (stereo not drawn)	/	0	/	-2	/	/	/	/
NC(=O)c1nn(-c2ccccc2)nc1NC(=O)CN1CCCCC1	47*	1	4	3	3	-1	-5	-6
N#Cc1nc(-c2ccc(OCc3ccccc3)cc2)oc1NCCCn1ccnc1	21*	-1	5	-3	2	0	9	1
Cc1ccccc1NC(=O)[C@H]1CC(=O)O[C@@H]1c1ccccc1	/	0	/	5	/	/	/	/
N#CCSc1ncccc1-c1nc2ccccc2[nH]1	0	-1	-1	2	8	-1	/	/
O=[N+]([O-])c1ccc(COc2ccccc2CO)cc1	/	1	/	6	/	0	/	/
CCOC(=O)C1=C(c2ccccc2)N=c2s/c(=C\c3ccco3)c(=O)n2C1c1cccs1 (stereo not drawn)	21*	1	1	-11	-2	-2	19*	-2
CCc1nnc(NC(=O)c2sc3nc4c(cc3c2N)CCCCC4)s1	2	-23	2	-4	-1	0	/	/
O=C(Nc1ccc2oc(-c3ccncc3)nc2c1)c1ccc2c(c1)OCO2	30*	0	1	12	-8	-10	25*	1
COc1ccc(CCN2CCC(CN3C(=S)NC[C@@H]3Cc3ccccc3)CC2)cc1OC	/	-1	/	-1	/	0	/	/
O=S1(=O)N[C@H](Cc2ccccc2)COc2cc(N3CCCC3)ccc21	/	1	/	1	/	/	/	/
CCOC(=O)c1ncccc1NC(=O)CC(=O)Nc1cccnc1C(=O)OCC	27*	1	0	1	-17	1	5	1
COc1ccc(NCc2nnc(SCC(=O)Nc3nc(-c4ccccc4)cs3)n2-c2ccccc2)cc1	32*	0	2	-1	-4	-2	26*	-4
COc1ccc(NC(=O)NC(=O)c2ccccc2)cc1	1	0	5	-1	0	-2	/	/
COc1ccc(NC(=O)CSc2nnc3ccc(-c4ccccn4)nn23)cc1	-4	0	-1	3	3	-1	/	/
CCOC(=O)c1c(NC(=O)C2C3C=CC(C3)C2C(=O)O)sc2c1CCC(CC)C2 (stereo not drawn)	4	0	2	-25	25	2	/	/
CCc1nc(SCC(=O)Nc2c(C)nn(C)c2C)c2cnn(-c3ccccc3)c2n1	/	/	/	/	-5	/	/	/
CCOc1ccc(C(=O)Nc2ccc(N3CCCC3)cc2)cc1	8	0	1	5	-4	-3	/	/
CC1CCC(NC(=O)c2cccc(S(=O)(=O)N3CCN(c4ccccc4)CC3)c2)CC1 (stereo not drawn)	-5	0	0	0	-6	1	/	/
O=c1c(Cl)c(N/N=C/c2ccc(Br)cc2)cnn1-c1ccccc1	24*	-2	4	-19	-18	-1	22*	-3
SMILES	PP1 counter	KLK7 zymogen act	PP5 inh	NR1D1 modulator	GASC-1 inh	PG9 Ab binder	PP1 inh confirm	PP5 counter
NC(=O)CC(NC(=O)Cc1cccc2ccccc12)c1ccc(NCCOc2ccccc2)c([N+](=O)[O-])c1 (stereo not drawn)	23*	0	-3	8	-19	-2	27*	-4
O=C(CN1C(=O)NC2(CCCC2)C1=O)OCCOc1cccc(Cl)c1	18*	0	1	1	-6	0	-2	-5
C#CCOCCOCCOCCNc1nc(N2CCN(C(=O)CCCCCCCCCCNC(=O)Cn3cc(CCCCCN)nn3)CC2)nc(N2CCN(C(=O)CCCCCCCCCCNC(=O)[C@H]([C@@H](C)CC)n3cc(CCCCCN)nn3)CC2)n1	46*	/	3	/	/	/	35*	-1
CCCCC(NC(=O)COc1cc2c(c3oc(=O)cc(C)c13)CCC(C)(C)O2)C(=O)O (stereo not drawn)	-7	10	-1	1	3	0	/	/
O=C(O)c1cc(-c2ccc(Cl)cc2)n(-c2ccccc2)n1	42*	0	2	-4	-3	-1	43*	-6
COc1cc(NC(=O)c2[nH]c(C)c(C(C)=O)c2C)c(OC)cc1Cl	/	/	/	-5	/	/	/	/
O=C(OCCN1C(=O)c2cccc3c(N4CCOCC4)ccc(c23)C1=O)c1cccc(Cl)c1	1	/	-1	/	-5	/	/	/
CCCC(=O)NC(c1ccc(Cl)cc1Cl)c1ccc2cccnc2c1O (stereo not drawn)	26*	0	2	-2	-13	1	21*	-4
CCOC(=O)c1cnc(-n2nc(C)cc2C)nc1NCCc1ccccc1	57*	-1	7	-5	-2	-4	51*	-1
N#Cc1cccc(Cn2ccc3ccc(-c4ccc5ccn(Cc6ccccc6)c5c4)cc32)c1	/	-3	/	15	/	/	/	/
Oc1c(C(Nc2cccc(C(F)(F)F)c2)c2ccncc2)ccc2cccnc12 (stereo not drawn)	18*	1	4	-1	0	-2	14	-3
C#CCOCCOCCOCCNc1nc(N2CCN(C(=O)CCCCCCCCCCNC(=O)[C@H](CO)n3cc(CCCSC)nn3)CC2)nc(N2CCN(C(=O)CCCCCCCCCCNC(=O)[C@H](CO)n3cc(CCCSC)nn3)CC2)n1	30*	0	2	-1	-10	0	22*	4
COC(=O)CSc1nc2ccc(N)cc2s1	-6	0	-1	-3	6	-1	/	/
O=C(O)c1ccc(COc2ccccc2/C=C2/NC(=O)N(c3cccc(Cl)c3)C2=O)cc1	38*	-1	1	0	-5	-1	35*	2
c1nc(NCC2CC2)c2cc(-c3ccc4c(c3)OCO4)ccc2n1	/	/	/	-3	/	/	/	/
COc1ccc(C2Nc3ccccc3C(=O)N2Cc2ccco2)cc1COc1ccc(F)cc1 (stereo not drawn)	8	-15	3	/	1	3	/	/
CC1CN(c2nc3ccccc3nc2NS(=O)(=O)c2ccccc2)CC(C)O1 (stereo not drawn)	/	1	/	-4	5	-2	/	/
O=c1c2ccccc2sc2ccccc12	/	-5	/	8	/	-1	/	/
